# Among all 16,000 compounds or so, about 5,800 (36%) were called active. Not shown: some 23% with an inconclusive outcome. The list shows a part of the results. Values without a mark were called inactive. Calls follow the shape of the dose curve; as a rule, active = well fitted curve in the direction sought with a large enough effect; inconclusive = small, poorly fitted or top-dose-only effect, or effect the other way; inactive = no such curve, though single readings can be large or run the other way.
# Biological target: Cytochrome P450 2C19 (Homo sapiens) (UniProt P33261)
# Test: Cytochrome panel assay with activity outcomes
# Details: recombinant CYP, pro-luciferin dealkylation, luminescence, p450-cyp2c19; series mostly up to 57.1 µM
# % is scaled to controls: 0 for no effect and ±100 for the full control effect.
# Cytochrome P450 2C19 (Homo sapiens), sequence (P33261 whole entry, looked up): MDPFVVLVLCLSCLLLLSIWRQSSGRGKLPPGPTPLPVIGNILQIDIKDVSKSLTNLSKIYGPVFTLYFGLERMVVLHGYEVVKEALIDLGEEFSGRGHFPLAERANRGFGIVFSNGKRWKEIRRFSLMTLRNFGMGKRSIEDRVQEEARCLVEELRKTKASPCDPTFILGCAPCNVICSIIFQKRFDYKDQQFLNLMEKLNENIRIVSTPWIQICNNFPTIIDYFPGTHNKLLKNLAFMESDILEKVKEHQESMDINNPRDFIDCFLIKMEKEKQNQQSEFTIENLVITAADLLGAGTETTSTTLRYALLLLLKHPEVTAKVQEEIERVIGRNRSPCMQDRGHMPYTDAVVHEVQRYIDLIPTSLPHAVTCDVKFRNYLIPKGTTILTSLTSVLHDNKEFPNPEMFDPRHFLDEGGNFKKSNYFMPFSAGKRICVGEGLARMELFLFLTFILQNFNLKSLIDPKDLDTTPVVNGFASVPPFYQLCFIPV
Structure (SMILES),AC50,"activity, negative = inhibition"
CCCN(C(=S)Nc1ccccc1)C1CCS(=O)(=O)C1 (stereo unspecified),inactive,
C=N[C@H](C(=O)N[C@@H]1C(=O)N2[C@@H]1SC(C)(C)[C@@H]2C(=O)O)c1ccccc1,inactive,
C=CCn1cc(/C=N\NC(=O)c2cc3c(ccc4ccccc43)o2)c2ccccc21,4.47 µM (active),
COc1ccc2[nH]cc(CCNc3ncnc4ccc(-c5ccccc5CN(C)C)cc34)c2c1,inactive,
O=C(CSc1nc2ccccc2c(=O)n1CCCO)NCc1ccccc1,11.2 µM (active),
NC(=NCc1ccccc1)NC(=O)c1nc(Cl)c(N)nc1N,inactive,
N#Cc1ccc(-c2ccc(F)cc2)nc1Oc1ccc(Cl)c(Cl)c1,3.55 µM (active),
O=C(COc1cccc2ccccc12)N1c2ccccc2CCc2ccccc21,0.447 µM (active),
O=[N+]([O-])c1ccccc1N/N=C/c1c[nH]c2ccccc12,10 µM (active),
O=[N+]([O-])/C=C/c1cn(Cc2ccccc2)c2ccccc12,1.41 µM (active),
CCOC(=O)c1cnc2cc(-c3ccc(C(C)(C)C)cc3)nn2c1N,0.562 µM (active),
COc1cccc(-c2cncnc2NCc2cccc(C)c2)c1,0.794 µM (active),
C/C(CCN1CCc2nc(-c3ccccc3)c(-c3ccccc3)cc2C1)=N\O[C@@H](C)CN1CCCc2nc(C)c(C)cc21,,-28.4% [at 11.4 µM]
CC12c3ccccc3C(c3ccccc31)C1C(=O)N(Cc3cccnc3)C(=O)C12 (stereo unspecified),1.26 µM (active),
Cn1cccc1C(=O)N1CCC[C@@]2(CCN(c3ccncc3)C2)C1,6.31 µM (active),
COc1cc(OC)nc(NC(C)=O)n1,inactive,
Cc1nc2cnc(Oc3cccc(Cl)c3)nc2n(CCC#N)c1=O,inactive,
Nc1ccc(S(=O)(=O)Nc2cnc3ccccc3n2)cc1,inactive,
Cc1sc2nc(C3CC3)nc(SCC(=O)N3CC(=O)Nc4ccccc43)c2c1C,3.98 µM (active),
COc1cccc(/C=N/NC(=O)CO/N=C(\C)c2cccs2)c1OC,12.6 µM (active),
Cc1ccc(N=Nc2c(O)ccc3cc(S(=O)(=O)O)ccc23)cc1,,6.68% [at 11.4 µM]
COc1ccc2c(OC)c3ccoc3nc2c1OC,,-42.9% [at 25.6 µM]
Oc1cc2c(cc1O)[C@H](c1ccccc1)CNCC2,inactive,
Cc1ccccc1C(C(=O)NC1CCCC1)N(C(=O)Cc1cccs1)c1ccc2c(c1)OCCO2 (stereo unspecified),14.1 µM (active),

Structure (SMILES),AC50,"activity, negative = inhibition"
O=C(c1cccc(F)c1)N1CCC2(CCCN(c3ccccc3)C2)CC1,5.01 µM (active),
COCC(=O)N1CCC2(CCN(Cc3ccncc3)CC2)CC1,0.0251 µM (active),
COc1ccc(C(=O)NN)cc1COc1ccc(Br)cc1,0.251 µM (active),
CCCCOC(=O)c1ccc(NC(=S)NC(=O)c2c(Cl)cnn2C)cc1,15.8 µM (active),
Cc1ccccc1C(=O)c1cccn1CC(=O)NCc1ccco1,11.2 µM (active),
Cc1ccc(OCCCN2C(=O)C(=O)c3cccc(C)c32)cc1,3.98 µM (active),
O=C(c1ccncc1)N1CCC2(CC1)CN(c1ccccc1)C2,0.316 µM (active),
CC(C)C(=O)Nc1ccc(C(=O)NNC(=O)C(c2ccccc2)c2ccccc2)cc1,inactive,
O=C(O)COc1ccc(OCCNC[C@@H](O)COc2ccccc2)cc1,inactive,
CCOC(=O)C1CCCN(C(=O)CSCc2ccccc2)C1 (stereo unspecified),11.2 µM (active),
CC1=NN(c2ccccc2)C(=O)C1,inactive,
Brc1ccc(/C=C/C=N/Nc2nc3ccccc3s2)cc1,3.55 µM (active),
COc1ccc(CCC(C)Nc2cccc(F)c2)cc1 (stereo unspecified),0.891 µM (active),
COC(=O)[C@@]1(Cc2ccc(F)cc2)[C@H]2c3cc(C(=O)N(C)C)n(Cc4ccc(C)c(F)c4F)c3C[C@H]2CN1C(=O)c1ccccc1,15.8 µM (active),
O=C1CSC(c2ccccn2)N1c1ccc(Cl)c(Cl)c1 (stereo unspecified),3.55 µM (active),
Cc1nc(NC(=O)c2ccccc2)sc1-c1csc(Nc2ccc(Cl)cc2)n1,0.316 µM (active),
C[C@H]1NC(=O)NC1=O,inactive,
NCCNCC1CCNCC1,,2.44% [at 11.4 µM]
COc1ccc(-c2nnn(CC(=O)N(CC(=O)NCCC(C)C)Cc3cccs3)n2)cc1OC,1.12 µM (active),
O=[N+]([O-])c1c(NCCO)cc(Sc2nc3ccccc3s2)c2nonc12,2.51 µM (active),
Cc1ccc(C)c(Cn2cnc3c(cnn3C(C)(C)C)c2=O)c1,0.398 µM (active),
c1ncc(-c2ccc3c(c2)OCO3)c(NCCc2cnc[nH]2)n1,0.0398 µM (active),
Cn1cnc([N+](=O)[O-])c1Sc1nc(N)nc2c1ncn2Cc1ccccc1,,21.2% [at 11.4 µM]
O=C(c1csnn1)N1CCC2(CC1)CN(c1ccccn1)C2,inactive,

Structure (SMILES),AC50,"activity, negative = inhibition"
CCC(=O)N[C@@H]1CCc2cccc(OC)c2C1,inactive,
COc1ccc(COC(=O)N/N=C2/C[C@@H](O)[C@@H](O)[C@@H]3[C@@H]4C(=O)N(C(C)(C)C)C(=O)[C@H]4CC[C@H]23)cc1,,9.85% [at 11.4 µM]
Cc1cccc(C)c1NC(=O)C(c1ccc(Cl)cc1Cl)N1CCCCC1 (stereo unspecified),15.8 µM (active),
COCCn1c(=O)c(-c2cc(F)cc(F)c2)nc2cnc(Oc3cccc(Cl)c3)nc21,inactive,
CC(C)(C)C(=O)NC(Nc1cccc2cccnc12)C(Cl)(Cl)Cl (stereo unspecified),0.794 µM (active),
Cc1nnc(N(C)C(=O)c2ccccn2)s1,inactive,
CC(C)c1ccc(/C(C(=O)O)=C(\O)C(=O)O)cc1,,-8.84% [at 11.4 µM]
COc1cccc(CNCc2ccc(SC)cc2)c1OC,0.251 µM (active),
CN(C(=O)C(Cl)Cl)c1ccc(OC(=O)c2ccco2)cc1,,-12.6% [at 25.6 µM]
CCOC(=O)c1c(NC(=S)NC(=O)c2cnn(CC)c2)sc2c1CCC(C)C2 (stereo unspecified),inactive,
CNCCC=C1c2ccccc2CCc2ccccc21,inactive,
CN(Cc1ccccc1)C(=O)CC(c1ccccc1)c1cc(Cl)ccc1O (stereo unspecified),1.78 µM (active),
Cc1ccc(C(C(=O)NC2CCCCC2)N2CCN(C(=O)c3ccco3)CC2)cc1 (stereo unspecified),8.91 µM (active),
COCC(=O)N1CCC[C@@]2(CCN(Cc3ccccc3OC)C2)C1,inactive,
CC(C)N(Cc1ccccc1)S(=O)(=O)c1n[nH]c(C(C)(C)C)n1,,-40.1% [at 11.4 µM]
Nc1ccccc1C(=O)/C=C\c1ccc2c(c1)OCO2,1 µM (active),
Cc1cnc(CNc2cc(-c3ccoc3)ncn2)cn1,inactive,
COc1cccc(Cn2c(=O)cnc3cnc(Oc4cccc(Cl)c4)nc32)c1,25.1 µM (active),
CN(C)c1ccc(-c2ccc3ncnc(NC4CC4)c3c2)cc1,inactive,
O=C(CC1C(=O)N(c2ccc(Cl)cc2)C(=S)N1CCc1ccncc1)Nc1ccc(F)cc1 (stereo unspecified),0.02 µM (active),
Cn1c(=O)c2[nH]c(CCCc3ccc([N+](=O)[O-])cc3)nc2n(C)c1=O,,6.48% [at 11.4 µM]
O=C(Nc1ccccc1)c1cc([N+](=O)[O-])ccc1Cl,0.794 µM (active),
NC(=O)CNCCC(c1ccccc1)c1ccccc1,inactive,
Fc1ccc2c(c1)C(c1ccncc1)=NNC(c1ccc(Cl)cc1)=N2,0.224 µM (active),

Structure (SMILES),AC50,"activity, negative = inhibition"
O=C1NCC2=C1C(c1ccc(Br)cc1)Nc1ccccc1N2 (stereo unspecified),8.91 µM (active),
Clc1ccc(-n2nnnc2CN2CCOCC2)cc1,11.2 µM (active),
COC(=O)N1CCC2(CCCN(Cc3ccccc3OC)C2)CC1,inactive,
Cc1noc(C)c1C(=O)N1CCC2(CCCN(Cc3ccc(C#N)cc3)C2)CC1,inactive,
Cc1c(C2CCN(CCc3ccccc3)CC2)noc1-c1ccc(Cl)cc1,inactive,
CCOc1ccccc1NC(=O)CSc1nnc(-c2cnccn2)n1C,15.8 µM (active),
N[C@H](C(=O)O)[C@@H]1C[C@@H]1C(=O)O,inactive,
CN(CC(=O)O)Cc1c(O)c(Cl)cc(Cl)c1Cl,,40.6% [at 11.4 µM]
C=CCNCCOCCOc1ccc(C)cc1[N+](=O)[O-],inactive,
COc1ccc(C(=O)N2CCC3(CCCN(CC(C)C)C3)CC2)cc1,inactive,
COc1cc(CNCc2ccccn2)ccc1OCc1ccc(Cl)cc1Cl,3.98 µM (active),
COc1ccc(C(C(=O)NCc2ccccc2)N(Cc2cccs2)C(=O)c2cnccn2)cc1 (stereo unspecified),7.08 µM (active),
O=C(O)CP(=O)(O)O,inactive,
COCCNc1nc(-c2ccc(C(=O)N(C)C)cc2)nc2ccccc12,inactive,
c1ccc2c(CC3=NCCN3)cccc2c1,,-5.96% [at 25.6 µM]
Cc1cc(C)c[n+](CC(=O)c2cc3ccccc3oc2=O)c1,inactive,
Cc1ccc(NC(=O)/C(=C\c2ccc3c(c2)OCO3)NC(=O)c2ccco2)cc1,inactive,
CCCCOC(=O)C1=C(C)Nc2ncnn2C1c1cc(OC)ccc1OC (stereo unspecified),20 µM (active),
Cc1nc2ccc3nc(NC(=O)c4ccc(S(=O)(=O)N5CCOCC5)cc4)sc3c2s1,inactive,
CCNc1ncc2nc(-c3ccc(OC)cc3)c(=O)n(Cc3cccc(OC)c3)c2n1,inactive,
O=S(=O)(Nc1ccc(Cc2ccncc2)cc1)c1ccc(Br)cc1,0.0224 µM (active),
COc1cc(NC(=O)c2cc3ccccc3o2)c(OC)cc1Br,inactive,
Cc1ccc(S(=O)(=O)N2CCN(Cc3ccccc3C(F)(F)F)CC2)cc1,2.24 µM (active),
COc1ccc(COC(=O)N/N=C2/C[C@@H](O)[C@@H](O)[C@@H]3[C@H]4C(=O)N(c5ccc(F)cc5F)C(=O)[C@@H]4CC[C@H]23)cc1,,31.9% [at 11.4 µM]

# From PubChem BioAssay AID1851 (National Center for Advancing Translational Sciences (NCATS), 2009)
